A number with no mark means an inactive call. Calls follow the shape of the dose curve; as a rule, active = well fitted activation curve with a large enough effect; inconclusive = small, poorly fitted or top-dose-only effect; inactive = flat fitted curve, though single readings scatter.
Assay: Confirmation and Secondary Assay for Modulators of Hemoglobin Beta Chain Splicing at IVS2 654 locus (AID 910);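 also: HeLa cells stably carrying EGFP split by mutant beta-globin IVS2-654 intron; per-well total GFP intensity by laser scanning cytometry after 2-day treatment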
Conditions: HeLa EGFP-654 splicing reporter, GFP fluorescence, 48 h; series mostly up to 46.1 µM; activation (splicing correction): at the top concentration
In short: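 Readout: per-well total peak green fluorescence (488 nm ex, 500–520 nm em) from objects 5–250 µm, reflecting correct splicing of an EGFP-654 reporter. Compounds were applied for 2 days at 37 °C to overnight-plated HeLa EGFP-654 cells; controls were DMSO and 500 nM IVS2-654 PNA.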
Also: % of control where 0% means no effect.

Question: With `CC1(C)OC(=O)NC1=O` as the compound, how does the “activation (splicing correction)” value read?
Answer: 6.47%

Question: Which “activation (splicing correction)” value does the source give for `CSc1ccc2c(c1)N(CCC1CCCCN1C)c1ccccc1S2` (configuration not stated) here?
Answer: -4.02%

Question: For `CSc1ccc2c(c1)C(N1CCN(C)CC1)Cc1ccccc1S2` (configuration not stated), which “activation (splicing correction)” value is on record?
Answer: -3.16% [at 38.3 µM]

Question: Which “activation (splicing correction)” value does the source give for `NCC(=O)CCC(=O)O` here?
Answer: 6.6%

Question: Which “activation (splicing correction)” value does the source give for `NS(=O)(=O)c1cc2c(cc1C(F)(F)F)NC(Cc1ccccc1)NS2(=O)=O` (configuration not stated) here?
Answer: 6.17%

Question: For `CNCCC(Oc1ccc(C(F)(F)F)cc1)c1ccccc1` (configuration not stated), which “activation (splicing correction)” value is on record?
Answer: -2.35%

Question: For `CNCC(O)c1ccc(O)c(O)c1` (configuration not stated), which “activation (splicing correction)” value is on record?
Answer: 3.99%

Question: Which “activation (splicing correction)” value does the source give for `CC(C)(C(=O)O)c1ccc(C(O)CCCN2CCC(C(O)(c3ccccc3)c3ccccc3)CC2)cc1` (configuration not stated) here?
Answer: -1.14% [at 38.3 µM]

Question: Which “activation (splicing correction)” value does the source give for `CCn1cc(C(=O)O)c(=O)c2cnc(N3CCNCC3)nc21` here?
Answer: -5.22%

Question: Which “activation (splicing correction)” value does the source give for `O=C1NS(=O)(=O)c2ccccc21` here?
Answer: 1.15%

Question: With `Nc1ccc(S(=O)(=O)NC(=O)c2ccccc2)cc1` as the compound, how does the “activation (splicing correction)” value read?
Answer: 5.05%

Question: Which “activation (splicing correction)” value does the source give for `Cc1ccc(C(C)C)cc2c(C)ccc1-2` here?
Answer: -1.57% [at 38.3 µM]

Question: Which “activation (splicing correction)” value does the source give for `CN(C)CCOC(C)(c1ccccc1)c1ccccn1` (configuration not stated) here?
Answer: 8.21%

Question: Which “activation (splicing correction)” value does the source give for `CN(C)CC[C@@H](c1ccc(Cl)cc1)c1ccccn1` here?
Answer: -1.48%

Question: With `CN1CCOC(c2ccccc2)c2ccccc2C1` (configuration not stated) as the compound, how does the “activation (splicing correction)” value read?
Answer: 0.405%

Question: With `O=C(Oc1ccccc1C(=O)O)c1ccccc1O` as the compound, how does the “activation (splicing correction)” value read?
Answer: 9.6%

Question: Which “activation (splicing correction)” value does the source give for `Nc1ccc(S(=O)(=O)Nc2ccc(Cl)nn2)cc1` here?
Answer: 7.19%

Question: With `O=c1cc[nH]c(=S)[nH]1` as the compound, how does the “activation (splicing correction)” value read?
Answer: 10.5%

Question: For `CN(C)CCN(Cc1ccccc1)c1ccccn1`, which “activation (splicing correction)” value is on record?
Answer: 1.33% [at 38.3 µM]

Question: Which “activation (splicing correction)” value does the source give for `CC(COc1ccccc1)NC(C)C(O)c1ccc(O)cc1` (configuration not stated) here?
Answer: 0.744%

Question: Which “activation (splicing correction)” value does the source give for `O=C(O)c1ccccc1O` here?
Answer: 4.86%

Question: With `CCCCCCCCCCCCCCCCCCOCC(O)CO` (configuration not stated) as the compound, how does the “activation (splicing correction)” value read?
Answer: 0.24% [at 38.3 µM]

Question: For `O=C(CCCN1CCN(c2ccccn2)CC1)c1ccc(F)cc1`, which “activation (splicing correction)” value is on record?
Answer: 2.74%

Question: With `CC(CN1c2ccccc2Sc2ccccc21)N(C)C` (configuration not stated) as the compound, how does the “activation (splicing correction)” value read?
Answer: 7.86%

Question: With `OCC(O)CN1CCN(c2ccccc2)CC1` (configuration not stated) as the compound, how does the “activation (splicing correction)” value read?
Answer: 3.77%

Question: For `CC1=C(CC(=O)O)c2cc(F)ccc2/C1=C\c1ccc(S(C)=O)cc1` (configuration not stated), which “activation (splicing correction)” value is on record?
Answer: -0.715%

Question: With `Cn1cc[nH]c1=S` as the compound, how does the “activation (splicing correction)” value read?
Answer: -1.18%

Assay: Confirmation and Secondary Assay for Modulators of Hemoglobin Beta Chain Splicing at IVS2 705 locus (AID 930);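 also: HeLa cells stably expressing the EGFP-705 splicing reporter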
Conditions: HeLa EGFP-705 splicing reporter, GFP fluorescence, 48 h; series mostly up to 46.1 µM; activation: at the top concentration
In short: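 HeLa cells stably carrying EGFP interrupted by mutant beta-globin IVS2-705 intron (CMV-driven) were seeded at 500 cells/well, treated next day with compound for 2 days at 37C; corrected splicing restores EGFP, read as total peak GFP intensity per well.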

Question: For `CC1(C)OC(=O)NC1=O`, which “activation” value is on record?
Answer: 0.229%

Question: For `CC(C)(C(=O)O)c1ccc(C(O)CCCN2CCC(C(O)(c3ccccc3)c3ccccc3)CC2)cc1` (configuration not stated), which “activation” value is on record?
Answer: 0.803% [at 38.3 µM]

Question: For `O=C(O)c1ccccc1O`, which “activation” value is on record?
Answer: -1.3%

Question: For `CCCCCCCCCCCCCCCCCCOCC(O)CO` (configuration not stated), which “activation” value is on record?
Answer: -0.388% [at 38.3 µM]

Question: Which “activation” value does the source give for `CC(CN1c2ccccc2Sc2ccccc21)N(C)C` (configuration not stated) here?
Answer: -0.775%
